IDE act – human IDE activators in live cells, primary screen, fluorescence polarization, HEK cells, FAbeta-B substrate; Insulin-degrading enzyme (Homo sapiens), P14735; FAbeta-B cleavage; 0% vehicle, 100% cell-free pure enzyme wells; activation, % at 5.96 µM; 0.073% of 340,000 active;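 active = activation above the mean of all tested compounds plus 3 SD, set per screening campaign, cut at about 17% in these data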
TLR4-MyD88 BLA – inhibitors of TLR4-MyD88 association in cells, primary screen, cell-based, HeLa CL3-4, BLA complementation, FRET ratio; 0.18% of 200,000 active; inhibition, % at 8.4 µM; HeLa CL3-4 TLR4/MyD88 BLA complementation; AID 861, 2007; Toll-like receptor 4 (Homo sapiens) + Myeloid differentiation primary response protein …; in the data active = inhibition above about 25%;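 note: 0% = vehicle and 100% = reference inhibitor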
TLR9-MyD88 inh – inhibitors of TLR9-MyD88 association in cells, primary screen, cell-based, CHO, BLA complementation, fluorescence | Toll-like receptor 9 (Homo sapiens) + Myeloid differentiation primary response protein … | CCF4 FRET ratio | inhibition, % at 4.98 µM | 0.21% of 340,000 active | AID 504734, 2011;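 active = inhibition above the mean over all tested compounds plus 3 SD, cut at about 21% in these data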;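 note: 0% = DMSO only wells and 100% = clavulanate BLA inhibitor control wells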
Target sequence (Q99836 whole entry, looked up): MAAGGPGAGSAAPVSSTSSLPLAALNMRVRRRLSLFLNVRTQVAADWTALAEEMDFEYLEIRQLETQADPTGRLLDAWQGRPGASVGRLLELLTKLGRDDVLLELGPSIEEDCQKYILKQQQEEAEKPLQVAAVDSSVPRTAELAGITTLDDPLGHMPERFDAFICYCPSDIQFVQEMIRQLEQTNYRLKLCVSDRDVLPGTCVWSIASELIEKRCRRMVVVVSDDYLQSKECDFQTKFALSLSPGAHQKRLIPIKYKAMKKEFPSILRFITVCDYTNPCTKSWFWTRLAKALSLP
Target sequence (Q9NR96 whole entry, looked up): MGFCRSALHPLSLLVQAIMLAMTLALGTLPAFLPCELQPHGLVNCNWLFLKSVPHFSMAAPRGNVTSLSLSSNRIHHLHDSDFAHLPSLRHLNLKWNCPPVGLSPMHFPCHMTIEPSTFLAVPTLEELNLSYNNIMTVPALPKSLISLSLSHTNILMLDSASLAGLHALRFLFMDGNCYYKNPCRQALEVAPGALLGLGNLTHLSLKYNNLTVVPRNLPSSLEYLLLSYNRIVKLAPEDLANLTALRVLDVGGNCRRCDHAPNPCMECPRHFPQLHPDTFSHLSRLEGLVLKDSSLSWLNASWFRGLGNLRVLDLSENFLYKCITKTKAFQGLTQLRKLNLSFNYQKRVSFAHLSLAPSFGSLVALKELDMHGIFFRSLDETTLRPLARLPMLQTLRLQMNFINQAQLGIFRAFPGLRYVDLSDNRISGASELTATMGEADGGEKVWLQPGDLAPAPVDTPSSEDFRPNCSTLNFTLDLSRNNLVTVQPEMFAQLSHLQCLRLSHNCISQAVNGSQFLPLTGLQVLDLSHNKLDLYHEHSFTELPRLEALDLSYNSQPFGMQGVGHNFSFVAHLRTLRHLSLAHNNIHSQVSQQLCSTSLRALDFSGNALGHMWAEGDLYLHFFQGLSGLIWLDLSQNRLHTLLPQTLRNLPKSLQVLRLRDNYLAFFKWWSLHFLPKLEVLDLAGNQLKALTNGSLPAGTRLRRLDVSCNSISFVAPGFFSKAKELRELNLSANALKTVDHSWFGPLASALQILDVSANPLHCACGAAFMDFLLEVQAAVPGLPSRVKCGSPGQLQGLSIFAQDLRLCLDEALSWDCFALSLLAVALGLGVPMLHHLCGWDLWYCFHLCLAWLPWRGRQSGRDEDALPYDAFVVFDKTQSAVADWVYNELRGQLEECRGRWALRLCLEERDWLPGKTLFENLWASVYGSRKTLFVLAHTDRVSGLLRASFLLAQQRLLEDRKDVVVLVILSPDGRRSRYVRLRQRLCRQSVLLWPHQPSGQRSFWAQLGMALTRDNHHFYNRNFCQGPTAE
NOD2-RIPK2 inh – NOD2-RIPK2 binding disruptors in cells, primary screen, fluorescence, CHO cells, BLA complementation. Receptor-interacting serine/threonine-protein kinase 2 (Homo sapiens), O43353. CCF4 ratio. inhibition, % at 4.98 µM. 0.38% of 360,000 active. AID 624267, 2012; in the data active = inhibition above about 21%;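 note: 0% = vehicle only and 100% = reference blocker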
IDE cell inh – human IDE inhibitors in live cells, primary screen, fluorescence polarization, HEK cells, FAbetaB substrate; Insulin-degrading enzyme (Homo sapiens), P14735; FAbetaB cleavage; inhibition, % at 5.59 µM; 0.41% of 320,000 active;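 active = percent inhibition above the average of all tested compounds plus 3 SD, set per screening campaign, cut at about 16% in these data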;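 note: IDE supplied by intact live HEK cells; FP after avidin binding of uncleaved biotin substrate so inhibition keeps polarization high; 0% = DMSO wells and 100% = 60 µM reference IDE inhibitor Ii1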
TLR4-MyD88 conf – TLR4-MyD88 association inhibitors, retest, confirmation, cell-based, HeLa CL3-4, BLA complementation, FRET ratio; shares compounds with TLR4-MyD88 BLA; CCF4 FRET ratio; inhibition, % at 8.4 µM; 50% of 350 active; AID 941, 2007;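 active = mean inhibition across three repeat runs above about 25% carried over from the earlier screen, limit read from the data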;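 note: plate controls were DMSO only for no effect and clavulanic acid blocking BLA at full dose for full effect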
BLA inh HeLa – counter-screen for TLR4-MyD88 inhibitors: beta-lactamase reporter inhibitors. shares compounds with TLR4-MyD88 BLA. HeLa BLA reporter, CCF4 FRET ratio. inhibition, % at 8.4 µM. 63% of 350 active. AID 1237;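 active = mean inhibition over three repeats above about 26% taken from the earlier screen, limit read from the data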;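 note: HeLa cells stably expressing beta-lactamase reporter as counterscreen for TLR4-MyD88 inhibitors; 0% = DMSO and 100% = clavulanic acid full inhibition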
TLR9-MyD88 cf – TLR9-MyD88 association inhibitors, retest, confirmation, cell-based, CHO, BLA complementation, fluorescence, triplicate | shares compounds with TLR9-MyD88 inh | CCF4 FRET ratio | inhibition, % at 4.98 µM | 51% of 680 active;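 active = mean inhibition across three repeats above about 21% taken from the earlier screen, limit read from the data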;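 note: blue over green emission ratio reports constitutive TLR9 MyD88 association via BLA complementation; 0% = DMSO vehicle wells and 100% = clavulanate BLA inhibitor wells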
BLA counter-1 – beta-lactamase reporter inhibitors in CHO cells, artefact control for TLR9-MyD88 binding inhibitor project, cell-based, fluorescence | shares compounds with TLR9-MyD88 inh | CHO-BLA cells, CCF4 FRET ratio, BLA reporter | inhibition, % at 4.98 µM | 7% of 680 active | AID 540251, 2011;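 active = mean inhibition above a 50% cutoff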;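 note: counterscreen of TLR9-MyD88 hits on CMV-driven BLA in CHO-K1 cells; 0% = DMSO alone and 100% = clavulanate blocking BLA; higher means less blue over green ratio so more BLA blockade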
TLR9 CHO cytotox – CHO cell viability loss – luminescence, single concentration, cytotoxicity control for TLR9-MyD88 binding inhibitor project. shares compounds with TLR9-MyD88 inh. TLR9-MyD88 CHO cells cytotoxicity. inhibition, % at 4.98 µM. 39% of 680 active. AID 588336, 2011; in the data active = inhibition above about 11%
NOD2 RIPK2 conf – NOD2-RIPK2 binding disruptors, retest, confirmation, fluorescence, CHO cells, BLA complementation, triplicate; shares compounds with NOD2-RIPK2 inh; CCF4 FRET; inhibition, % at 4.98 µM; 70% of 1,200 active;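 active = mean inhibition across replicates above a set limit taken from the earlier primary screen, cut at about 21% in these data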;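 note: 0% = DMSO-only wells and the high end = clavulanate BLA-blocked wells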
BLA counter-2 – counter-screen for NOD2-RIPK2 interaction inhibitors: BLA reporter. CHO BLA reporter, CCF4 FRET ratio, counterscreen. inhibition, % at 4.98 µM. 57% of 1,200 active. shares compounds with NOD2-RIPK2 inh;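 active = mean inhibition above the low-control mean inhibition plus three low-control SD, cut at about 11% in these data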;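 note: 0% = DMSO only wells and 100% = clavulanate high control wells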
* hit, by the source's call; · = no result given. Shown are actives, neighbours in structure and some others; about 0.87% of the full set was active somewhere.

SMILES	IDE act	TLR4-MyD88 BLA	TLR9-MyD88 inh	NOD2-RIPK2 inh	IDE cell inh	TLR4-MyD88 conf	BLA inh HeLa	TLR9-MyD88 cf	BLA counter-1	TLR9 CHO cytotox	NOD2 RIPK2 conf	BLA counter-2
CN(C)CCCN1C(=O)C2CCc3[nH]c4ccccc4c3C2C1=O (configuration not stated)	4.7	-7.5	-32.8	7.4	-0.4	·	·	·	·	·	·	·
Cc1ccnc(N2C(=O)c3cccc4c([N+](=O)[O-])ccc(c34)C2=O)c1	-3.0	91.8*	78.6*	88.0*	15.6	90.2*	112.9*	58.0*	81.7*	93.1*	91.9*	83.2*
Cc1ccccc1CN1C(=O)c2ccccc2C1c1nnnn1C(C)C (configuration not stated)	·	·	·	-12.1	·	·	·	·	·	·	·	·
Brc1cc(Br)c2nc(-c3ccc(N4CCOCC4)cc3)ccc2c1	-3.2	29.0*	39.5*	26.7*	·	14.0	29.8*	43.2*	46.5	4.4	·	·
Cc1ccc(NC2=Nc3ccccc3N3C2=Nc2c(c(C)nn2-c2ccccc2)C3c2ccc(O)c(O)c2)cc1 (configuration not stated)	0.7	51.4*	66.1*	65.9*	·	53.5*	83.8*	58.5*	65.8*	4.5	74.3*	81.2*
O=C(CCCNC(=O)c1ccc(Cl)cc1)OCc1cccc(Br)c1	2.7	·	12.0	-2.5	1.7	·	·	·	·	·	·	·
O=C(O)c1ccccc1-c1ccc(/C=C/c2cc(C(F)(F)F)[nH]c(=O)n2)o1	-16.2	26.4*	38.9*	20.2	·	19.0	32.9*	24.6*	31.5	1.3	·	·
COc1ccc(-c2cn3c(C)c(C(=O)Nc4cccc(C)n4)sc3n2)cc1	-0.8	-6.6	4.2	-4.1	0.7	·	·	·	·	·	·	·
O=C(Nc1cnccn1)Nc1ccccc1F	2.7	·	-6.0	-9.2	0.3	·	·	·	·	·	·	·
O=C(Cn1ncc(Cl)c(Cl)c1=O)c1ccc(Cl)cc1	8.1	28.9*	31.8*	34.0*	-1.6	21.9	8.3	17.7	12.9	71.6*	39.0*	6.5
CC(=O)Nc1sc(/C(C#N)=C\c2cccc(Cl)c2)nc1-c1ccc(C)cc1	-8.2	31.1*	32.0*	20.4	8.5	86.3*	111.9*	79.8*	80.6*	2.0	·	·
CCN(CC)c1ccc2cc(C(=O)Nc3ccccn3)c(=O)oc2c1	-16.1	-12.5	-13.3	-13.0	7.0	·	·	·	·	·	·	·
CCCOc1ccc(-c2c(C(=O)N/N=C(\C)c3cccnc3)nnn2-c2nonc2N)cc1	4.5	·	-2.2	6.1	1.9	·	·	·	·	·	·	·
CCOc1ccc(S(=O)(=O)N(CC(=O)N/N=C/c2ccc(-c3ccc([N+](=O)[O-])cc3)o2)c2ccccc2)cc1	2.7	65.2*	55.1*	35.1*	3.3	50.1*	87.1*	56.9*	58.5*	21.8*	68.2*	76.3*
Nc1ccc2c(c1)C/C(=C/c1ccco1)C2=O	1.5	32.4*	23.6*	13.3	2.0	26.2*	54.5*	23.2*	29.6	6.7	·	·
N#C/C(=C\c1ccc(O)cc1)C(=O)NCc1ccccc1	-0.5	·	4.4	4.6	-1.1	·	·	·	·	·	·	·
CCOC(=O)CS(=O)(=O)c1nc(-c2ccccc2)cc(C(F)(F)F)n1	3.5	25.2*	30.1*	85.1*	-1.1	17.5	-18.0	30.0*	7.1	99.9*	84.8*	26.5*
CC(C)C[C@@H](CN1CCC[C@@H]1CN1C(=O)C(=O)NC[C@@H]1Cc1ccccc1)N1C[C@H](Cc2ccccc2)N(CC2CCCCC2)C(=O)C1=O	·	·	·	-5.8	·	·	·	·	·	·	·	·
CCC(C)(C)n1nnnc1C(c1ccc2ncccc2c1)N1CCN(c2ccc(O)cc2)CC1 (configuration not stated)	2.2	·	-5.8	2.2	1.4	·	·	·	·	·	·	·
CCCCc1c(Cc2ccccc2)ncn1CCc1ccccc1OC	·	·	·	1.9	·	·	·	·	·	·	·	·
CCOC(=O)/C(=C\c1cccnc1)C(=O)c1cc(C(C)=O)c(Nc2ccccc2)s1	-4.0	49.4*	41.4*	89.4*	6.5	53.2*	40.9*	49.5*	31.6	98.0*	·	·
O=C(CN(c1cccc(C(F)(F)F)c1)S(=O)(=O)c1ccc(Cl)c([N+](=O)[O-])c1)NCc1ccccc1	5.5	14.1	-2.9	-11.6	1.2	·	·	·	·	·	·	·
O=C(/C=C/c1cn(CC(O)CN2CCCCCC2)c2ccccc12)c1cccs1 (configuration not stated)	-4.4	31.3*	47.1*	47.0*	5.9	36.6*	60.2*	28.3*	27.2	2.4	55.7*	52.4*
Cc1ccc(/C=N\NC(=O)CC(=O)NCCc2ccccc2)cc1	-3.3	·	-1.9	-3.6	1.5	·	·	·	·	·	·	·
Cn1c(=O)c(NCCc2ccccc2)c2c3c(cccc31)C(=O)c1ccccc1-2	-16.4	38.6*	36.7*	37.9*	-11.1	39.1*	64.0*	36.6*	38.1	-1.9	62.7*	70.9*
Cc1ccc(S(=O)(=O)N2CCN(CC(=O)Nc3ccc(N4CCOCC4)cc3)CC2)cc1C	6.0	1.0	0.1	-33.3	0.2	·	·	·	·	·	·	·
